Screening data from PubChem BioAssay.
The entries come from a sample that favours hits as a whole.
AmpC detergent: qHTS Inhibitors of AmpC Beta-Lactamase (assay with detergent) | AmpC hydrolysis of nitrocefin, absorbance 480 nm, 0.01% Triton | Potency, µM (highest dose often 114 µM), for the others: at the top dose activity change, negative = inhibition, actives largely listed as inhibitors | hit rate 0.041% among 370,000;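 note: potency is the fitted concentration of half-maximal effect; 0% = no-compound wells and -100% = no-enzyme wells; nearly all actives have a fitted effect of over 25% in size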
Target sequence (P00811 whole entry, looked up): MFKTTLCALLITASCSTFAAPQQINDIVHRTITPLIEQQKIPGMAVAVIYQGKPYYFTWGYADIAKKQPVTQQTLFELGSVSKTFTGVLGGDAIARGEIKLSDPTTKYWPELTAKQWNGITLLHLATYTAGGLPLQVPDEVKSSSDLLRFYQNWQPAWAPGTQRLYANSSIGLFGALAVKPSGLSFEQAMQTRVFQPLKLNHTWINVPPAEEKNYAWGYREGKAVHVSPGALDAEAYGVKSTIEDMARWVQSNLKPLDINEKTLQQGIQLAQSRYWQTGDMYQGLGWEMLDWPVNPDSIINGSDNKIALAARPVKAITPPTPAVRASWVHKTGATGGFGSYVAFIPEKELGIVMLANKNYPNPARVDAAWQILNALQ
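20 mM phosphate pH 7.0 + 0.01% (detergent screen) or 0.0001% Triton X-100; 5.3 nM AmpC reagent; cpd preinc 15 min RT; nitrocefin (800 uM stock) to start; A480 q20 s × 4 min; Activity was normalised to no-enzyme and no-compound control wells.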
AmpC no deterg: qHTS Inhibitors of AmpC Beta-Lactamase (assay without detergent) | AmpC nitrocefin hydrolysis, absorbance 480 nm, 0.0001% Triton | Potency, µM (titrated, usually from 57.1 µM), without a hit: at the top dose activity change, negative = inhibition, usual class: inhibitors | hit rate 0.52% among 330,000 | P00811;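 note: potency is the fitted concentration of half-maximal effect; plate controls were no compound for no effect and no enzyme for full effect; nearly all actives have a fitted effect of over 20% in size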
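20 mM phosphate pH 7.0 + 0.01% (detergent screen) or 0.0001% Triton X-100; 5.3 nM AmpC reagent; cpd preinc 15 min RT; nitrocefin (800 uM stock) to start; A480 q20 s × 4 min; Activity was normalised to no-enzyme and no-compound control wells.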
AMA1 RON2 block: qHTS for Inhibitors of AMA1-RON; Towards Development of Antimalarial Drug Lead: Primary Screen. Plasmodium falciparum AMA1 (3D7) - RON2 peptide interaction. Potency, µM (highest dose often 58.2 µM), without a hit: at the top dose activity change, negative = inhibition, usual class: inhibitors. AlphaScreen AMA1-biotinylated RON2 peptide binding. hit rate 0.2% among 360,000;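 note: potency is the fitted concentration of half-maximal effect; 0% = vehicle wells and -100% = peptide control; nearly all actives have a fitted effect of over 45% in size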
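AMA1 (3D7) with his tag at 25 nM final met compounds first, then biotinylated RON2 peptide at 25 nM; detection used donor plus acceptor beads, 10 µg/mL apiece, read by AlphaScreen after 30 min at room temperature.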
Cycloheximide cs: Cycloheximide Counterscreen for Small Molecule Inhibitors of Shiga Toxin. cell reporter, cycloheximide protein synthesis inhibition counterscreen. max response, %. hit rate 12% among 300,000. AID 2314, 2010; in the data active = max response mostly above about 13%, no sharp cut-off; inactive = mostly below about 14%; note: read at 38.3 µM for the half of the compounds with a filed dose; 0% is about no effect
Shiga toxin inh: A qHTS for Small Molecule Inhibitors of Shiga Toxin. Vero cells, Shiga toxin protein synthesis inhibition reporter. inhibition, % at 38.7 µM. hit rate 9.2% among 290,000. AID 2315, 2010; in the data active = inhibition mostly above about 28%, no sharp cut-off; inactive = mostly below about 43%; note: 0% is about no effect
SARS PLpro yeast: qHTS of Yeast-based Assay for SARS-CoV PLP. S. cerevisiae expressing SARS-CoV PLpro, growth rescue. Potency, µM (doses to about 32.9 µM), without a hit: top-dose activity, positive = growth rescue, actives largely listed as activators. hit rate 0.19% among 330,000. AID 485353, 2010; calls by dose curve; note: potency is the fitted concentration of half-maximal effect; 0% is about no effect; nearly all actives have a fitted effect of over 55% in size
Active calls of the source: *; ? = inconclusive; . = no result given; [ ] = dose if it differs, or a comment. Unless noted, calls come from the whole dose curve; as a rule, active = well fitted curve in the direction sought with a large enough effect; inconclusive = small, poorly fitted or top-dose-only effect, or another doubt; inactive = no such curve, though single readings can be large; an effect the other way counts as inactive or inconclusive.

SMILES	AmpC detergent	AmpC no deterg	AMA1 RON2 block	Cycloheximide cs	Shiga toxin inh	SARS PLpro yeast
O=C(c1cc(C(=O)c2ccco2)cc(C(=O)c2ccco2)c1)c1ccco1	-15%	-21%	-6%	2	-9	-3%
Oc1ccccc1/C=C/c1noc(-c2ccccc2O)n1	6%	-34%	-4%	33*	70*	0%
O=C(O)c1ccc(C(=O)O)c(C(=O)c2ccc(NC(=O)c3ccccc3)cc2)c1	-5%	-19%	2%	-2	-5	0%
O=C(Nc1ccc(O)cc1)C1CCCO1 (stereo not given)	0%	-12%	-2%	-2	8	0%
CC(C)CSc1nsc(N)n1	1%	-18%	3%	31	50	-14%
COc1ccc(CCn2c(=O)[nH]c3cc(C(=O)NCCc4ccccc4)ccc3c2=O)cc1OC	1%	-3%	.	25*	25*	-5%
O=C(c1ccco1)N1CCN(C(=S)Nc2cccc([N+](=O)[O-])c2)CC1	-6%	-38%	-13%	-5	-5	1%
CC(=O)c1ccc(N2CCN(C(=O)c3ccc4c(=O)n(-c5ccccc5)c(=O)[nH]c4c3)CC2)cc1	-9%	18%	2%	-2	11	3%
Cc1cccc(OCCOC(=O)Nc2ccccc2)c1	3%	-7%	18%	16*	-31	-10%
O=C(O)/C=C/c1ccccc1[N+](=O)[O-]	2%	-3%	-10%	-1	-4	1%
Cc1ccc(C(=O)N/N=C/c2cn(Cc3ccccc3)c3ccccc23)cn1	-7%	65%	30%	20*	31	0%
CCOC(=O)c1sc(NC(=O)C(CC)OC(=O)c2ccco2)nc1C (stereo not given)	1%	51%	-13%	16*	13	0%
Cc1ccc(-c2nc3sc(C#N)c(N)n3c(=O)c2C#N)cc1	1%	-27%	-1%	-2	23	0%
Fc1ccc(CN2CCN(C(=S)NCCc3ccccc3)CC2)c(Cl)c1	-9%	-3%	1%	-3	-14	1%
Cc1cccc(NC(=O)c2ccc(NCC3CCCO3)c([N+](=O)[O-])c2)n1 (stereo not given)	-5%	-3%	-8%	19*	68*	-1%
CC(=O)Nc1ccc(NC(=O)/C=C/c2ccc(Cl)cc2)cc1	?	-13%	-10%	30*	26*	0%
Cc1cccc(NCc2ccccc2)c1	-7%	-21%	-13%	5	22	1%
CC(=O)Nc1ccc(NC(=O)CCN2C(=O)c3ccccc3C2=O)cc1	2%	-9%	-8%	2	.	3%
O=C(Nc1ccccc1)Nc1ncc([N+](=O)[O-])s1	-14%	-21%[11.4 µM]	-23%	35*	77*	-4%
N#Cc1ccc(CN2CCN(C(=O)c3cc(Cl)c4c(c3)OCCO4)CC2)cc1	1%	29%	-4%	.	.	-7%
NC(=O)N/N=C/c1cn(-c2ccccc2)nc1-c1ccccc1	-8%	17%	18%	31*	60*	-4%
O=C(CSc1nc2ccccc2[nH]1)Nc1ccc2c(c1)CCC2	0%	-4%	23%	10	37	-7%
COc1ccc(C(=O)N2c3ccc(C)cc3C(C)(c3ccccc3)CC2(C)C)cc1 (stereo not given)	15%	.	.	.	.	.
O=C(Nc1nc(-c2ccc(F)cc2)cs1)c1cccc(N2C(=O)CCC2=O)c1	-1%	48%	-11%	16*	18	6%
CN1CCC(=O)N([C@H](CSc2ccc(Br)cc2)Cc2ccccc2)CC1	-10%	181%	27%	-2	-3	1%
SMILES	AmpC detergent	AmpC no deterg	AMA1 RON2 block	Cycloheximide cs	Shiga toxin inh	SARS PLpro yeast
CC(C)(C)NC(=O)Nc1ccc2nccnc2c1	6%	-32%	2%	29*	88*	-10%
O=C(CCCOc1ccc(Cl)cc1Cl)N1CCCc2ccccc21	?	27%	66%	30*	56*	-11%
Cc1ccc(C(=O)OCc2nnc(-c3ccccc3)o2)o1	0%	-7%	-8%	25*	34	-16%
Clc1ccc(/C=N/Nc2ncnc3nc[nH]c23)cc1	8%	-37%	2%	39*	64	0%
COc1ccc(NC2=CC(=O)CC(c3ccccc3)C2)cc1 (stereo not given)	?	-13%	7%	22*	-8	0%
O=C(Nc1ccc(C(F)(F)F)cc1)C1CCCN(S(=O)(=O)c2cccc3cccnc23)C1 (stereo not given)	9%	.	.	.	.	.
Brc1csc(C=Nc2ccc3c(c2)OCCOCCOCCOCCO3)c1	?	-10%	13%	0	-10	6%
O=C1c2ccccc2NC(c2cccc(O)c2)N1O (stereo not given)	-10%	5%	17%	16*	26	1%
Cc1nccc(-c2cc(-c3ccc(Cl)cc3Cl)no2)n1	9%	-3%	17%	36*	97*	0%
COc1ccccc1-n1c(SCC(=O)NC(C)(C)C)nc(O)c(Cc2ccccc2)c1=O	-2%	-36%	26%	-5	13	-6%
O=C(Nc1ccccc1)c1nc[nH]c1C(=O)NCc1ccccc1	-5%	-13%	132%	.	.	-4%
O=C(Nc1cnc2ccccn2c1=O)c1ccc(Cl)cc1Cl	?	-5%[11.4 µM]	7%	44*	96*	-2%
Cc1ccc(S(=O)(=O)N2CCC(C(=O)Nc3cccnc3)CC2)cc1	.	-6%	0%	.	.	15%
O=C(Nc1nc2ccc(Cl)cc2s1)C1CC1	.	.	4%	.	.	.
Cc1cc(N/N=C/c2ccc(O)c(C)c2O)nc(-c2ccccc2O)n1	-2%	-39%	70%	25*	32	-80%
O=C(COC(=O)COc1ccccc1[N+](=O)[O-])Nc1ccc2c(c1)OCO2	.	-4%	1%	.	.	0%
Nc1ccc2oc(=O)c(-c3ccccc3)cc2c1	-13%	-24%	-11%	36*	56*	-8%
COc1ccc(NC(=O)c2oc3ccccc3c2C)c(OC)c1	?	-14%	-7%	16*	46*	-4%
CCOc1cc(/C=C2\SC(=NC)N(C)C2=O)c(Br)cc1OC(C)=O	-2%	-13%	2%	-1	-11	-2%
N#C/C(=C\c1ccccn1)c1ccccn1	3%	-12%	0%	33*	61*	0%
